Six1-Eya2 inh: inhibitors of human Six1/Eya2 interaction. Q15475+O00167. AlphaScreen GST-Six1/His-Eya2 binding, biochemical; hits give low values. activity change, % (test concentration not listed). 0.56% of 360,000 active. AID 651725; in the data active = activity change below about -65%; inconclusive = mostly about -30% to -63%; also: % is scaled to controls: 0 for no effect and ±100 for the full control effect
Target sequence (O00167 whole entry, looked up): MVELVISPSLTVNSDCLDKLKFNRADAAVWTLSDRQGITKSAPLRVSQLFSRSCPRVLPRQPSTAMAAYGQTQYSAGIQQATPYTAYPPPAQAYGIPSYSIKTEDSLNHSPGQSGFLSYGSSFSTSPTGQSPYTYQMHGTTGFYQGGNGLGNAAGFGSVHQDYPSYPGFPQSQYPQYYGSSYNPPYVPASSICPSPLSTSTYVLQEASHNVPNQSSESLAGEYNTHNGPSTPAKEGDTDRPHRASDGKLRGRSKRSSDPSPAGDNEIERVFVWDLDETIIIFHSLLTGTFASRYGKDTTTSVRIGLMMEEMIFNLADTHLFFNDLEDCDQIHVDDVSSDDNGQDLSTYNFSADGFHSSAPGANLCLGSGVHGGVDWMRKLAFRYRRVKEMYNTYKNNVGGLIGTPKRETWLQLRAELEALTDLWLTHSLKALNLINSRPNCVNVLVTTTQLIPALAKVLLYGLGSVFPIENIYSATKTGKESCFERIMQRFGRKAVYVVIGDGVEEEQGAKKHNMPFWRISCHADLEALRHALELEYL
Target sequence (Q15475 whole entry, looked up): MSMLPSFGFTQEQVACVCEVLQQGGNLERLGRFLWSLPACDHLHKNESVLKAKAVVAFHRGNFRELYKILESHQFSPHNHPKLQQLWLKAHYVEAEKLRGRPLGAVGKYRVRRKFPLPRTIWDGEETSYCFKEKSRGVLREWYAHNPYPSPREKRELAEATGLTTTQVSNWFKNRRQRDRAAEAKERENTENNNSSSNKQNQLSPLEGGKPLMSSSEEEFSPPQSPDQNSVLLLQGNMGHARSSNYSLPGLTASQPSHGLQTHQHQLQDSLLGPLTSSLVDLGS
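AlphaScreen luminescence read after one hour at 37 °C in darkness. Pin-transferred compounds met GST-Six1 and His-Eya2 protein (5X stock 250 nM/500 nM) plus glutathione donor and Ni-chelate acceptor beads (5X, 50 ug/mL).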
p53 reactivation: re-activators of mutant p53; 0.063% of 320,000 active; H1299 p53-A138V BP100-luciferase reporter, luminescence, 24 h; Potency, µM (titrated, usually from 92.2 µM), without a hit: at the highest dose activity change, positive = activation, most hits filed as activators; also: potency is read from the fitted curve at half-maximal effect; % of control where 0% means no effect; nearly all actives have a fitted effect of over 45% in size
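H1299 (p53-null), stable ts p53-A138V + BP100-Luc; 1000 cells/well, Opti-MEM/10% FBS; cpd 4 pt, 1:5; 24 h, 37 deg C, 5% CO2; detection reagent 10 min RT; luminescence.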
RORg inh: inhibitors of mouse ROR gamma transcriptional activity; P51450; Drosophila S2 Gal4-RORgamma UAS-luciferase reporter, 20 h; Potency, µM (titrated, usually from 53.6 µM), for the others: at the highest dose activity change, negative = inhibition, actives largely listed as inhibitors; 5.4% of 310,000 active; AID 2551; also: potency is read from the fitted curve at half-maximal effect; % is scaled to controls: 0 for no effect and ±100 for the full control effect; nearly all actives have a fitted effect of over 60% in size
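Luciferase reporter read in Schneider cells carrying Gal4-RORγ (mouse) and UAS-Photinus luciferase; cells given compound 1 h before 700 uM copper sulfate induction, then incubated 20 h at ambient temperature.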
Gal4-VP16 FLuc: Gal4-VP16 reporter inhibition counter-screen | Drosophila S2 Gal4-VP16 UAS-luciferase, luminescence, 20 h | Potency, µM (highest dose often 53.6 µM), inactives show top-dose activity, negative = inhibition, most hits filed as inhibitors | AID 2546 | 3.5% of 310,000 active;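 also: Gal4-VP16 expression switched on by copper sulfate through the metallothionein promoter; potency is read from the fitted curve at half-maximal effect; % is scaled to controls: 0 for no effect and ±100 for the full control effect; nearly all actives have a fitted effect of over 50% in size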
CtBP-E1A inh: inhibitors of CtBP/E1A interaction | AlphaScreen GST-E1A/His-CtBP binding, 1536-well; hits give low values | activity change, % (no concentration beside the values) | 0.49% of 340,000 active | AID 651724; in the data active = activity change below about -65%; inconclusive = mostly about -30% to -63%; also: % is scaled to controls: 0 for no effect and ±100 for the full control effect
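In 5 uL wells, 23 nL compound meets equimolar GST-E1A and His-CtBP (5X stock 125 nM each) for 2 h, 37 °C. Beads (5X, 50 ug/mL) then 1 h, 37 °C, dark.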
* marks the source's active call; other numbers are inactive results; u = inconclusive; x = no result shown; [ ] = remark or other dose. This is a sample that favours compounds with a hit; in the whole collection about 5.4% have one here. Unless noted, calls follow the shape of the dose curve; as a rule, active = well fitted curve in the direction sought with a large enough effect; inconclusive = small, poorly fitted or top-dose-only effect, or another doubt; inactive = no such curve, though single readings can be large; an effect the other way counts as inactive or inconclusive.

SMILES	Six1-Eya2 inh	p53 reactivation	RORg inh	Gal4-VP16 FLuc	CtBP-E1A inh
COCCN(C(=O)CSc1nnc(C)n1-c1ccccc1)c1c(N)n(Cc2ccccc2)c(=O)[nH]c1=O	-6	5%	-4%	-6%	-10
COc1cc(Br)cc(/C=C/c2ccc3cccc(O)c3n2)c1O	-4	u	2.5µM*	3.2µM*	x
O=C(NCCS(=O)(=O)c1ccc(Br)cc1)c1ccc(Cl)cc1Cl	1	0%	-25%	3%	0
CN(Cc1ccccc1)S(=O)(=O)c1ccc(C(=O)Nc2nnc(C3CC3)o2)cc1	-1	5%	0.28µM*	0.56µM*	-16
CC(C)(C)OC(=O)N[C@H](/C=C/c1ccccc1)C(=O)OC(C)(C)C	3	12%	x	x	2
Cc1ccc(/C=C2\CCCC3=C2NC(=S)NC3c2ccc(C)cc2)cc1 (configuration not stated)	-3	5%	-43%	-26%	-11
C/C(CCC(C)C)=N\NC(=S)Nc1cc(S(=O)(=O)N2CCOCC2)ccc1N1CCOCC1	-11	9%	11µM*	u	-15
O=C(NC(=S)NNC(=O)c1ccccc1[N+](=O)[O-])c1ccc(Br)cc1	7	x	6.3µM*	6.3µM*	-1
Clc1cccc(CSc2nnc(-c3cccnc3)n2Cc2ccco2)c1	-5	-6%	16µM*	u	-10
COC(=O)NC(CC(C)=O)c1ccco1 (configuration not stated)	x	x	8%[10 µM]	1%[10 µM]	x
CCc1ccc2oc(-c3cc(N)ccc3Cl)nc2c1	5	u	u	10µM*	-2
Cc1cc(C)nc(SCC(=O)Nc2ncccn2)n1	x	-1%	-11%	-13%	x
CSc1ccccc1-c1nnc(NC(=O)Cc2ccccc2)o1	-5	2%	1µM*	2.5µM*	-26
COc1ccc(C(=O)Nc2ccc(NC(=O)c3cccs3)cn2)cc1	5	-1%	0.22µM*	9%	3
Cc1nn(-c2ccccc2)nc1CNC(=O)C1CCC1	4	7%	-20%	10%	x
O=c1cc(-c2ccccc2Cl)oc2c(NS(=O)(=O)c3cc(Cl)cc(Cl)c3O)ccc(O)c12	-10	12%	u	5µM*	-1
Cc1ccc(CN2CCN(CCCn3cccn3)CC2CCO)cc1 (configuration not stated)	5	3%	-17%	-3%	-1
C=C(C)COc1ccc(-c2n[nH]c(C)c2Oc2ccccc2OC)c(O)c1	-1	-37%	1.6µM*	-16%	-6
NC(=O)C1CCN(C(=O)/C(=C/c2ccccc2)NC(=O)c2ccccc2)CC1	0	6%	1%	7%	4
O=C(CSC(=S)N1CCCC1)c1ccccc1	0	u	10µM*	u	9
O=c1c(Cl)cc(Cl)nn1-c1ccccc1	1	-24%	14µM*	u	1
O=C1/C(=C/c2ccc(N3CCOCC3)o2)SC(=Nc2ccccc2)N1CCc1c[nH]c2ccccc12	u	-12%	3.2µM*	5µM*	-16
Nc1ncc(Br)cc1S(=O)(=O)Nc1cc(C(F)(F)F)cc(C(F)(F)F)c1	3	-7%	-81%	22µM*	3
COC(=O)c1c(NC(=O)Cc2ccccc2)sc(C)c1C	14	-2%	15%	15%	-1
O=c1c(-c2cc(F)cc(F)c2)nc2cnc(N3CCNCC3)nc2n1-c1ccccc1	x	x	-6%	-7%	x
SMILES	Six1-Eya2 inh	p53 reactivation	RORg inh	Gal4-VP16 FLuc	CtBP-E1A inh
O=C(NNC(=S)NC(=O)c1cccs1)c1cccnc1	-9	-4%	-20%	4%	-2
Cc1nn(C)cc1[C@@H]1C[C@H]2CN(Cc3cccc(Cl)c3)C(=O)[C@]23CCCN13	-2	u	-12%	0%	-2
O=C(N/N=C/c1cn(CC(=O)N2CCOCC2)c2ccccc12)c1cccnc1	2	1%	10%	4%	-12
O=C(COC(=O)CN1C(=O)c2ccccc2C1=O)NC1CCCC1	6	-4%	2%	-6%	18
Cc1ccc(-n2[nH]c(C)c(/C=N/c3ccccn3)c2=O)cc1	4	9%	-8%	0%	11
CSCSC1=C(C#N)C(c2ccc(Cl)cc2)C(C(C)=O)=C(C)N1 (configuration not stated)	x	-10%	14µM*	u	x
CC1(C)CC(NC(=O)c2ccccn2)CC(C)(C)N1O	3	3%	-12%	-14%	x
Oc1ccc(CN2CCC(Cc3ccccc3)CC2)c2cccnc12	-73*	20%	2.2µM*	4.5µM*	u
CN(C)S(=O)(=O)c1cccc(NC(=S)NC2CCCCC2)c1	2	-2%	-40%	12%	0
Cc1ccc(-n2cc(CN(C)Cc3ncc[nH]3)c(-c3cccc(C)c3)n2)cc1	u	-3%	-2%	6.3µM*	-27
CCOC(=O)C1CCN(C(=O)COC(=O)c2cccc(NS(=O)(=O)c3ccccc3)c2)CC1	0	x	x	x	2
CCc1cc2c(Sc3nc4ccccc4s3)ncnc2s1	2	u	8.9µM*	u	4
Cc1cccc2c1cnn2C(=O)Nc1ccc(Br)cc1F	5	9%	2%	2%	12
O=c1c(-c2cc(F)cc(F)c2)nc2cnc(N3CCNCC3)nc2n1Cc1cccs1	x	x	2.8µM*	u	x
Cc1c(CN2CCC(Oc3ccc(C(=O)N4CCCCC4)cc3)CC2)cnn1C	-6	14%	9%	0%	9
O=C(N/N=C\c1ccc([N+](=O)[O-])s1)c1cncc(Br)c1	-16	9%	0.71µM*	1.1µM*	u
Cc1[nH]n(C2=NCCS2)c(=O)c1N=Nc1cccc(C(F)(F)F)c1	-7	-3%	0.28µM*	0.63µM*	-7
O=C(N/N=C/c1ccc[nH]1)c1cc(-c2ccc(Cl)cc2)nc2ccccc12	-30	-2%	1.4µM*	5.6µM*	-9
Clc1ccc(CNC2CCCC2)c(Cl)c1	4	1%	5%	-1%	10
CCC(=O)NC1=C(Cl)C(=O)C(NC(=O)CC)=C(Cl)C1=O	-24	-13%	2.8µM*	7.1µM*	x
CN(C)CCCN(C(=O)CCSc1ccccc1)c1nc2cc3c(cc2s1)OCO3	-8	u	u	-21%	-21
COc1cc(-c2cc(C(=O)Nc3ccc(S(=O)(=O)Nc4ncccn4)cc3)c3ccccc3n2)cc(OC)c1OC	1	-3%	-35%	11µM*	-5
CCOc1ccc(OCCC(=O)OCC(=O)N2CCN(S(=O)(=O)c3ccc(Cl)cc3)CC2)cc1	0	u	11µM*	18µM*	1
Cc1cc(/C=N/Nc2ncnc(N)c2[N+](=O)[O-])c(C)n1-c1ccccc1	u	-6%	6.3µM*	6.3µM*	u
COc1ccc2nc(-n3c(O)c(C4=c5ccccc5=NC4=O)[nH]c3=S)sc2c1	u	u	13µM*	u	30
Cc1ccc(-c2csc3nc[nH]c(=S)c23)cc1	-16	1%	0.025µM*	0.014µM*	2
O=Cc1cnc(N2CCCCC2)s1	2	17%	14%	4%	x

Assay outcomes (PubChem BioAssay)
